G9a inh: blocks human histone lysine methyltransferase G9a; Q96KQ7; Potency, µM (doses to about 102 µM), for inactives: at the highest dose activity, negative = inhibition, actives largely listed as inhibitors; actives 8.8% (n = 350,000); G9a H3K9 monomethylation, AlphaScreen, 2 h; AID 504332; further: potency means the concentration at half of the fitted maximal effect; on the % scale 0 is the no-effect control and ±100 the full control effect; nearly all actives have a fitted effect of over 75% in size
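AlphaScreen read-out: biotin-H3K9 peptide (500 nM) methylation by 20 nM enzyme with 20 uM SAM, 2 h at room temperature after 15 min compound preincubation; anti-monomethyl H3K9 antibody plus donor/acceptor beads, 10 min dark.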
PI5P4K alpha inh: blocks human PI5P4K alpha kinase activity | P48426 | PI5P4Kalpha enzyme, ADP-Glo luminescence, 60 min; hits give low values | max response, % | actives 1.2% (n = 330,000) | AID 652105; active means max response of -50% or lower; inconclusive means between -30% and -50%; inactive means -30% or higher; further: value at the top dose of about 77 µM; on the % scale 0 is the no-effect control and ±100 the full control effect
Target sequence (P48426 whole entry, looked up): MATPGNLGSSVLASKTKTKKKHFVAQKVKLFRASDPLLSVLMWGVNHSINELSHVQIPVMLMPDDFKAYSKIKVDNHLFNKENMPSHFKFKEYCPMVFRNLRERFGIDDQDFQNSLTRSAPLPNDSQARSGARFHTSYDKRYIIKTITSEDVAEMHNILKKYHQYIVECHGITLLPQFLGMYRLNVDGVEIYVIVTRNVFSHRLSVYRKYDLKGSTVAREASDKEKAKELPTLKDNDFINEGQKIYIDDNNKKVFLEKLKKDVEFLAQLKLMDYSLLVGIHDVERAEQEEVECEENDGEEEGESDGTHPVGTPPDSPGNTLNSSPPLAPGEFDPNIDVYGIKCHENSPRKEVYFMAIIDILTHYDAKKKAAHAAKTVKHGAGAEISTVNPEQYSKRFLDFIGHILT
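Single end-point luminescence (ADP-Glo) quantified ADP from PI5P4Kalpha turnover; ATP 5 microM final, 1 h at RT, 0.1% CHAPS and 0.28 mM EGTA in HEPES pH 7.4.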
PLK1 PBD block: PLK1 (human) polo-box domain binding inhibition | P53350 | actives 2.8% (n = 360,000) | Plk1 PBD binding of FITC phosphopeptide, fluorescence polarization | AID 720504 | Potency, µM, for the others: max response, negative = inhibition, usual class: inhibitors; further: potency means the concentration at half of the fitted maximal effect; series mostly up to about 57 µM; on the % scale 0 is the no-effect control and ±100 the full control effect; nearly all actives have a fitted effect of over 65% in size
JMJD2A Tudor inh: blocks the human JMJD2A Tudor domain; O75164; AlphaScreen JMJD2A-Tudor / H3K4me3 peptide binding; Potency, µM (top dose mostly 114 µM), without a hit: at the highest dose activity change, negative = inhibition, usual class: inhibitors; actives 4.4% (n = 390,000); further: potency means the concentration at half of the fitted maximal effect; on the % scale 0 is the no-effect control and ±100 the full control effect; nearly all actives have a fitted effect of over 50% in size
BAZ2B block: blocks human BAZ2B; Q9UIF8; actives 4.4% (n = 360,000); Potency, µM (doses to about 114 µM), for the others: at the top dose activity change, negative = inhibition, most hits filed as inhibitors; AlphaScreen BAZ2B-H3K14Ac peptide displacement; further: potency means the concentration at half of the fitted maximal effect; on the % scale 0 is the no-effect control and ±100 the full control effect; nearly all actives have a fitted effect of over 60% in size
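Compounds, titrated to a top concentration of 110 uM, were incubated 30 min at room temperature with preformed BAZ2B/acetyl-K14 H3 peptide complex (50 nM each). Proximity signal was measured by AlphaScreen after 20 min with beads.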
HP1b chromo inh: blocks HP1-beta chromodomain binding to methylated histone tails; AlphaScreen HP1-beta / biotin-H3K9me3 peptide binding; Potency, µM (doses to about 114 µM), without a hit: at the top dose activity change, negative = inhibition, most hits filed as inhibitors; actives 0.56% (n = 390,000); further: potency means the concentration at half of the fitted maximal effect; nearly all actives have a fitted effect of over 70% in size
Target sequence (P83916 whole entry, looked up): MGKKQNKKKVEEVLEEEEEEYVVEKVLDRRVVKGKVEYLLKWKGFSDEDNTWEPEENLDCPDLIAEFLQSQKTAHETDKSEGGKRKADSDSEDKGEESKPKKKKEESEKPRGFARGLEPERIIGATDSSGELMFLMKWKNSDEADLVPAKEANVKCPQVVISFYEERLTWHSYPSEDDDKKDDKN
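HP1-beta protein (50 nM final) preincubated 30 min at room temperature with biotinylated H3(1-18)K9me3 peptide (50 nM) in PBS pH 7.4, 0.01% Tween-20, then compound added for 30 min. AlphaScreen streptavidin donor/nickel chelate acceptor beads (10 ug/mL final), 30 min dark, luminescence read.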
Numbers without * were called inactive; [ ] = another dose, or the depositor's remark. An excerpt weighted towards active compounds, which were near 12% of everything screened. Unless noted, the call rests on the fitted dose curve; in most records, active means well fitted curve in the direction sought with a large enough effect; inconclusive means small, poorly fitted or top-dose-only effect, or another doubt; inactive means no such curve, though single readings can be large; an effect the other way counts as inactive or inconclusive.

What do the screens show for `O=[N+]([O-])c1cc([N+](=O)[O-])c(Oc2cccc3ccccc23)cc1NN1CCCCC1`?
PI5P4K alpha inh: 4; PLK1 PBD block: -3%; JMJD2A Tudor inh: inconclusive; HP1b chromo inh: -16%

What do the screens show for `COc1ccc(/C=N/N2C(C)CCCC2C)cc1O` (stereo not drawn)?
G9a inh: 5%[2.33 µM]; PI5P4K alpha inh: -8; PLK1 PBD block: -1%; JMJD2A Tudor inh: 2%; BAZ2B block: 9%; HP1b chromo inh: 13%

How did Cc1ccc2cccc(NC(=O)C(C)Oc3ccc(Cl)cc3Cl)c2n1 (stereo not drawn) do in these assays?
G9a inh: 59%[59 µM]; JMJD2A Tudor inh: 40%; BAZ2B block: 35%; HP1b chromo inh: 107%

How did COC(=O)CNC(=O)C1Nc2ccc(OC(F)(F)F)cc2C2C=CCC12 (stereo not drawn) do in these assays?
PI5P4K alpha inh: 3; PLK1 PBD block: -2%; JMJD2A Tudor inh: -17%; HP1b chromo inh: 38%

How did Cc1ccc(N=Nc2cc(C)ccc2O)c(C)c1 do in these assays?
G9a inh: 7.9µM*; PI5P4K alpha inh: 36; PLK1 PBD block: 6%; JMJD2A Tudor inh: 45µM*; BAZ2B block: 5.6µM*; HP1b chromo inh: inconclusive

What do the screens show for `COC(=O)[C@@]1(Cc2ccc(OC)cc2)[C@H]2c3cc(C(=O)N(C)C)n(Cc4c(CO)[nH]cc(C)c4=O)c3C[C@H]2CN1C(=O)c1ccccc1`?
PI5P4K alpha inh: 5; PLK1 PBD block: 11%; JMJD2A Tudor inh: -21%; HP1b chromo inh: 21%

Results for CN(c1ccccc1)S(=O)(=O)c1cccc(NC(=O)CCNC(=O)c2ccco2)c1 ?
PI5P4K alpha inh: 0; PLK1 PBD block: 1%

Results for O=[N+]([O-])c1ccc(N/N=C/c2ccc[nH]2)cc1 ?
G9a inh: 11µM*; PI5P4K alpha inh: -14; PLK1 PBD block: 12%; JMJD2A Tudor inh: 56µM*; BAZ2B block: 45µM*; HP1b chromo inh: inconclusive

How did CCOC(=O)Cn1nc(-c2ccccc2)c2cnc3ccc(OCC)cc3c21 do in these assays?
G9a inh: -15%[59 µM]; JMJD2A Tudor inh: -30%; HP1b chromo inh: 1%

Results for O=S1(=O)CCN(Cc2ccc(Cl)c(Cl)c2)CC1 ?
G9a inh: 2%[12.7 µM]; PI5P4K alpha inh: -4; PLK1 PBD block: -4%; JMJD2A Tudor inh: -3%; BAZ2B block: -2%; HP1b chromo inh: 16%

Results for COc1cc(C(=O)OCCN2CCOCC2)ccc1O ?
G9a inh: -5%[59 µM]; PI5P4K alpha inh: -1; PLK1 PBD block: inconclusive; JMJD2A Tudor inh: inconclusive; BAZ2B block: 4%; HP1b chromo inh: -7%

Results for O=C(Cn1c(SCCOc2ccccc2Cl)nc2ccccc21)N1CCOCC1 ?
G9a inh: -12%[59 µM]; JMJD2A Tudor inh: -23%; BAZ2B block: -4%; HP1b chromo inh: 21%

What do the screens show for `CC(=O)[C@@H]1[C@@H]2C(=O)N(C3CCCCC3)C(=O)[C@@H]2C2c3ccccc3C=CN21` (stereo partly drawn)?
G9a inh: -41%[0.501 µM]; BAZ2B block: inconclusive

How did CC1=C(C(=O)OCc2ccccc2)C(c2ccc(Br)cc2)NC(=O)N1CCCC(=O)O (stereo not drawn) do in these assays?
G9a inh: -50%; PI5P4K alpha inh: -80*; PLK1 PBD block: 0%; JMJD2A Tudor inh: -7%; BAZ2B block: -38%; HP1b chromo inh: 46%

Results for COc1cc(Cn2c3ccc(NC(=O)NCCc4ccccc4)cc3c(=O)n2C)ccc1F ?
PI5P4K alpha inh: 4; PLK1 PBD block: -17%

Results for Cc1ccc(NC(=O)/C=C/c2ccco2)cc1F ?
G9a inh: 13µM*; JMJD2A Tudor inh: -35%; BAZ2B block: inconclusive; HP1b chromo inh: inconclusive

How did O=C(COc1ccc([N+](=O)[O-])cc1)Nc1cc(S(=O)(=O)N2CCCCC2)ccc1N1CCCCC1 do in these assays?
G9a inh: 1.8µM*; PI5P4K alpha inh: 2; PLK1 PBD block: -10%; JMJD2A Tudor inh: 20µM*; BAZ2B block: -38%; HP1b chromo inh: -16%

Results for Cc1ccc(-c2onc(C)c2C)cc1S(=O)(=O)Nc1cccc(Cl)c1C ?
G9a inh: 9%[59 µM]; JMJD2A Tudor inh: -16%; BAZ2B block: 3%; HP1b chromo inh: 12%

Results for COc1ccc(-c2csc(NC(=O)c3ccccc3NS(=O)(=O)c3ccc(F)c(F)c3)n2)cc1 ?
G9a inh: -37%[12.7 µM]; PI5P4K alpha inh: -23; PLK1 PBD block: 21µM*; JMJD2A Tudor inh: 56µM*; BAZ2B block: 45µM*; HP1b chromo inh: inconclusive

How did COc1ccccc1C1C(C(=O)c2cc3ccccc3o2)=C(O)C(=O)N1c1cc(C)on1 (stereo not drawn) do in these assays?
G9a inh: 50µM*; PI5P4K alpha inh: -5; PLK1 PBD block: -16%; JMJD2A Tudor inh: -35%; BAZ2B block: -26%[57.1 µM]; HP1b chromo inh: 1%[57 µM]

Results for O=C(OC(C(=O)Nc1ccc(Cl)c(C(F)(F)F)c1)c1ccccc1)C1=COCCO1 (stereo not drawn) ?
G9a inh: 3%[59 µM]; PI5P4K alpha inh: 0; PLK1 PBD block: 2%; JMJD2A Tudor inh: -18%; BAZ2B block: 3%; HP1b chromo inh: 16%

Results for CCCCc1ccc(CC(=O)O)cc1 ?
G9a inh: inconclusive; PLK1 PBD block: 30µM*; JMJD2A Tudor inh: -14%; BAZ2B block: -34%; HP1b chromo inh: -24%

What do the screens show for `Cc1ccnc(Nc2nc(-c3ccc(O)cc3O)cs2)c1`?
G9a inh: 79µM*; PI5P4K alpha inh: -14; PLK1 PBD block: 5%; JMJD2A Tudor inh: inconclusive; BAZ2B block: 50µM*; HP1b chromo inh: -10%

How did CCN(CC)CCNc1nc(-c2cccs2)c(CC(=O)O)s1 do in these assays?
G9a inh: 8.9µM*; PI5P4K alpha inh: -4; PLK1 PBD block: -18%; JMJD2A Tudor inh: 5.6µM*; BAZ2B block: 20µM*; HP1b chromo inh: inconclusive

What do the screens show for `COc1cc(C(=O)O)cc(OC)c1OCc1cc(C(=O)O)oc1C`?
G9a inh: 50µM*; PI5P4K alpha inh: -16; PLK1 PBD block: -10%; JMJD2A Tudor inh: inconclusive; BAZ2B block: inconclusive; HP1b chromo inh: -5%

Results for CCCCNC(=O)c1cc(-c2ccccc2)sc1N ?
PI5P4K alpha inh: inconclusive; PLK1 PBD block: -30%

Results for COc1ccccc1N1CCN(C(=O)c2ccc3[nH]c(C)c(C)c3c2)CC1 ?
G9a inh: 40µM*; PI5P4K alpha inh: -4; PLK1 PBD block: -9%; JMJD2A Tudor inh: inconclusive; BAZ2B block: inconclusive; HP1b chromo inh: -23%[57 µM]

Assay outcomes deposited in PubChem by National Center for Advancing Translational Sciences (NCATS).
